Assay outcomes (PubChem)
Most compounds without a hit are left out; they make up all but 4% or so of the library.
Gli-Sufu antag – Gli-Sufu pathway antagonism. Sufu-KO-LIGHT fibroblasts, Gli luciferase reporter luminescence. inhibition, % at 5 µM. hit rate 0.74% among 340,000;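 active = inhibition above about 55%, limit read from the data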;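 note: 0% = DMSO-treated cells and 100% = wells with medium but no cells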
Shn3 3UTR inh – reduces Shn3 3'UTR luciferase signal in osteoblasts; AID 588674; Clone20 osteoblast Shn3 3'UTR firefly luciferase, 24 h; hit rate 0.52% among 360,000; inhibition, % at 12.5 µM;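 active = mean inhibition of at least 75% with every replicate also reaching 75%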;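 note: 0% = median of neutral control wells and 100% = pilot-screen positive control compound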
Mdm2-MdmX inh – inhibitors of human Mdm2/MdmX interaction. O15151+Q00987. SaOS-2 split-luciferase Mdm2/MdmX complementation, luminescence. inhibition, % at 8 µM. hit rate 3% among 330,000. AID 485346;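 active = inhibition of at least 50% at 8 µM in the primary screen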
Target sequence (O15151 whole entry, looked up): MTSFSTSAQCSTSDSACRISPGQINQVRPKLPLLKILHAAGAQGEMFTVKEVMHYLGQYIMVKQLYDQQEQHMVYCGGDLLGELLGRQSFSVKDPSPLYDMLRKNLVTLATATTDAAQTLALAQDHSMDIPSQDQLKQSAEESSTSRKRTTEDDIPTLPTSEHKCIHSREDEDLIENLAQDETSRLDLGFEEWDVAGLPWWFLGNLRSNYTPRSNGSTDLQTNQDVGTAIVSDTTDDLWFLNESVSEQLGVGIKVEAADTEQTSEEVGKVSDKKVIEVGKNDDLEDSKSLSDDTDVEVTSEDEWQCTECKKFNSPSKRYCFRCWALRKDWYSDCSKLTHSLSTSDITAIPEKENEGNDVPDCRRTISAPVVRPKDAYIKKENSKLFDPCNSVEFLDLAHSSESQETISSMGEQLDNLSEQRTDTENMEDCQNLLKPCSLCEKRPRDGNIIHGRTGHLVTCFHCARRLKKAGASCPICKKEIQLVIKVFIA
Target sequence (Q00987 whole entry, looked up): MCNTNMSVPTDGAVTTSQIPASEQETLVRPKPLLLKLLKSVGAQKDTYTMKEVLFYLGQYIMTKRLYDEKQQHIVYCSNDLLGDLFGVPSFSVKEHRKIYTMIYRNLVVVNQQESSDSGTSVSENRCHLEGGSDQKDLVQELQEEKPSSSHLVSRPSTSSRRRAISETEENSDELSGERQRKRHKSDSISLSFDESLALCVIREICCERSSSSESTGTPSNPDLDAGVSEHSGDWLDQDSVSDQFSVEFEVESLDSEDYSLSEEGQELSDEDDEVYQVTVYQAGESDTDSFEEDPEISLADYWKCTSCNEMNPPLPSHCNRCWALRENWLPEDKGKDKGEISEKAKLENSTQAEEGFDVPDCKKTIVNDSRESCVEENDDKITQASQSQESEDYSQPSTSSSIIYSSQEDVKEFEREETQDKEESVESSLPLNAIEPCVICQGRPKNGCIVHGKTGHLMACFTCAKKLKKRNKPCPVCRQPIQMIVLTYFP
Beta cell apopt – beta cell apoptosis inhibition; INS-1E cytokine-induced death, ATP luminescence, 48 h; percent of positive-control rescue, neutral wells zero; protection from apoptosis, % (no concentration beside the values); hit rate 0.8% among 300,000; AID 435005;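 active = Every replicate reaches about 75%, or at least half do and their mean reaches it too, limit read from the data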;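 note: 0% = cytokine-treated negative control wells and 100% = positive control rescue; higher means more ATP so stronger rescue from cytokine killing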
CSC inhib – cancer stem cell inhibition; AID 2717; cancer stem cell-like cells viability, luminescence; inhibition, % at 7.5 µM; hit rate 1.1% among 300,000; in the data active = inhibition above about 75%; tested in HMLE shEcad cells
PAX8 inh HTS – inhibitors of PAX8 transcriptional activity in RMG-I cells; RMG-I TPO-luciferase reporter, SteadyGlo, 24 h; inhibition, % at 12.6 µM; hit rate 1.2% among 360,000; AID 652154;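 active = mean replicate inhibition at least 60% with every replicate also reaching 60%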;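 note: luciferase light reporting Pax8 driven TPO promoter activity; plate controls were median of neutral control wells for no effect and mitoxantrone controls for full effect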
Mdm2-MdmX conf – human Mdm2/MdmX binding inhibition, confirmed; shares compounds with Mdm2-MdmX inh; luminescent assay; inhibition, % at 8 µM; hit rate 55% among 10,000; AID 489028; in the data active = inhibition above about 40%
Full FLuc ctr – full-length luciferase inhibition in Mdm2/MdmX counter-screen | SaOS-2 full-length luciferase counterscreen, luminescence | inhibition, % at 8 µM | hit rate 77% among 6,200 | AID 504607 | shares compounds with Mdm2-MdmX inh;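 active = mean inhibition at 8 µM reaching about 37%, which flags the compound as non-specific, limit read from the data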;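 note: p53-null SaOS-2 cells with luciferase driven by a doxycycline-inducible promoter; compound on cells about two nights before reading with doxycycline added after day one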
An asterisk follows results filed as active; ? = inconclusive; · = no result given.

SMILES	Gli-Sufu antag	Shn3 3UTR inh	Mdm2-MdmX inh	Beta cell apopt	CSC inhib	PAX8 inh HTS	Mdm2-MdmX conf	Full FLuc ctr
COc1ccc(S(=O)(=O)N(C)C[C@H]2OCCCC[C@H](C)Oc3ccc(NC(=O)CCCN(C)C)cc3C(=O)N([C@@H](C)CO)C[C@@H]2C)cc1	·	·	·	·	·	16	·	·
COc1ccc(C(=O)c2cc([N+](=O)[O-])ccc2N2CCCC2)cc1	-6	-14	50*	1	-12	28	64*	53*
CCOC(=O)c1c(NC(=O)C2COc3ccccc3O2)sc2c1CC(C)(C)NC2(C)C (stereo not drawn)	18	-2	84*	9	?	-5	52*	61*
CNC[C@H]1Oc2c(NC(=O)c3ccc(-c4nccs4)cc3)cccc2C(=O)N([C@H](C)CO)C[C@@H]1C	·	·	·	·	·	-1	·	·
CCOc1ccc(C(=O)N/N=C/c2ccc(-c3ccc(S(=O)(=O)Nc4ncccn4)cc3)o2)cc1	0	0	1	7	-4	·	·	·
O=C(Nc1cccnc1)c1cccs1	-4	8	77*	89*	17	·	70*	40*
O=C(COC(=O)c1ccc([N+](=O)[O-])o1)Nc1cccc(S(=O)(=O)N2CCCCC2)c1	6	-10	21	23	0	7	·	·
CC(C)c1ccc2c(c1)C1(NN=C(c3ccccc3)S1)C(=O)N2 (stereo not drawn)	48	63	59*	74	116*	·	69*	69*
CCn1c(C)cc(O)c(C(=O)Nc2cccc(Cl)c2)c1=O	-36	-14	34	3	-4	-17	·	·
N#C[C@@H]1[C@H](c2ccc(C3=CCCC3)cc2)[C@@H](CO)N1C(=O)c1cccc(F)c1	·	·	·	·	·	14	·	·
Cc1ccc2sc(N(CCCN(C)C)C(=O)c3ccc(S(=O)(=O)N(C)Cc4ccccc4)cc3)nc2c1C	30	-66	100*	·	-7	27	49*	46*
Cc1nn(CC(=O)NCCCN2CCC(N3CCCCC3)CC2)c(=O)c2cc(-c3ccccc3)nn12	5	9	95*	7	-6	-6	53*	56*
O=C1c2cc(F)ccc2-n2c1nc1ccccc1c2=O	6	59	63*	62	39	18	34	23
COCC(=O)N1[C@H](CO)[C@H](c2ccc(C#Cc3ccccc3F)cc2)[C@@H]1C#N	·	·	·	·	·	-9	·	·
Cc1onc(-c2ccccc2Cl)c1C(=O)O/N=C(\N)c1ccccc1	-6	17	100*	5	41	26	92*	112*
CC(=NNc1ccc2ccccc2n1)c1ccccc1O	-12	18	·	·	·	32	·	·
C/C=C/c1ccc([C@H]2[C@@H](CNC(C)=O)N(C(=O)Cc3cccnc3)[C@H]2CO)cc1	·	·	·	·	·	0	·	·
CC1CN(c2nc(-c3ccc(Br)cc3)nnc2-c2ccccc2)CC(C)N1 (stereo not drawn)	13	10	81*	9	36	6	54*	52*
COc1cc(/C=C2\CC(C(C)(C)C)C/C(=C\c3cc(OC)c(OC)c(OC)c3)C2=O)cc(OC)c1OC (stereo not drawn)	16	?	97*	98*	107*	8	99*	55*
CCCCN1C(=O)C(O)(CC(=O)c2ccco2)c2cc(Br)ccc21 (stereo not drawn)	3	5	65*	8	37	18	51*	75*
Cn1c(-c2ccccc2F)cc2onc(-c3ccccc3)c2c1=O	-57	-46	-18	7	-2	-89	·	·
O=c1[nH]cnc2c1sc1nc(C(F)F)cc(-c3ccccc3)c12	6	-17	53*	-1	-5	28	8	·
COc1ccc(C[C@H]2CN3C(=NC[C@@H]3Cc3ccccc3)N2CCNC(=O)CCC2CCCCC2)cc1	17	84	88*	101*	128*	45	28	54*
COC(=O)c1ccc(/C=C2/SC(=S)N(CCCC(=O)Nc3ccc(O)cc3)C2=O)cc1	19	-15	100*	-25	18	18	55*	5
O=C(c1cnccn1)N1CC(=O)N2[C@H](CO)[C@H](c3ccc(C#CCC4CCCC4)cc3)[C@@H]2C1	·	·	·	·	·	-8	·	·
SMILES	Gli-Sufu antag	Shn3 3UTR inh	Mdm2-MdmX inh	Beta cell apopt	CSC inhib	PAX8 inh HTS	Mdm2-MdmX conf	Full FLuc ctr
COc1cc(Nc2ccc(C)cc2)c([N+](=O)[O-])nc1[N+](=O)[O-]	-8	-2	53*	50	?	·	42*	87*
CCn1c(C)nc2cc(-c3nc4n(n3)Cc3ccccc3-4)ccc21	87*	97*	92*	71	92*	·	99*	51*
COc1ccc(S(=O)(=O)Nc2ccc3c(c2)CC(=O)N([C@@H](C)CO)C[C@H](C)[C@@H](CN(C)C(=O)Nc2ccc4c(c2)OCO4)O3)cc1	·	·	·	·	·	6	·	·
COc1ccc(NC(=O)Nc2cccc3c2O[C@@H](CN(C)C(=O)Nc2cccc4ccccc24)[C@H](C)CN([C@H](C)CO)C3=O)cc1	·	·	·	·	·	-30	·	·
COc1ccccc1CNC(=O)C[C@@H]1CC[C@@H]2[C@@H](COc3ccc(NC(C)=O)cc3C(=O)N2C)O1	·	·	·	·	·	-11	·	·
CNC[C@@H]1Oc2c(NC(=O)c3nc4ccccc4s3)cccc2C(=O)N([C@H](C)CO)C[C@@H]1C	·	·	·	·	·	-2	·	·
C[C@H](CO)N1C[C@H](C)[C@H](CN(C)C(=O)Nc2ccc(F)cc2)Oc2ccc(NC(=O)c3ccncc3)cc2C1=O	·	·	·	·	·	-7	·	·
